# Assay results: ChEMBL document CHEMBL1157539, “Thousands of chemical starting points for antimalarial lead identification” (Nature, 2010)
# System: HepG2
# Experiment: GSK_TCMDC: Percent inhibition of human HepG2 cell line. Test compounds present at 10uM.
# Type: functional
row,Compound,Inhibition [%]
1,CSc1ccc(NC(=O)Nc2cc(C)nc3ccccc23)cc1,7
2,N.Nc1nc2c(ncn2COC2COP(=O)(O)OC2)c(=O)[nH]1 (centres undefined),7
3,COc1c(C2CCN(CCCCNC(=O)C=Cc3cc4cc(Cl)ccc4o3)CC2)ccc2c1CCCC2,33
4,COCCn1c(-c2nc(-c3ccc(F)cc3)cnc2N)nc2ccccc21,16
5,O=C(Nc1ccc(Cl)cc1)c1ccc(CN2CCCN(Cc3cccc(F)c3)CC2)cc1.O=C(O)C(F)(F)F,59
6,CC(=O)C=C1CC(=O)N(C[C@@H](O)[C@H]2O[C@@H]3OC(C)(C)O[C@@H]3[C@H]2O)c2ccccc2N1,0
7,COc1cc(C)c(NC(=O)c2cccc3c(=O)c(C)c(-c4ccccc4)oc23)cc1OC,96
8,CCCCCCNC(=N)c1ccc(OCCCCCOc2ccc(C(=N)NCCCCCC)cc2)cc1.Cl,55
9,O=c1cc(NCCCNCc2[nH]c3cc(Cl)cc(Cl)c3c2Cn2cccn2)[nH]c2ccccc12,5
10,Cc1ccc(CN2CCN(c3cc4c(cc3Cl)CCN4C(=O)Cc3ccc(Cl)c(NC(=O)Nc4cccc(C#N)c4)c3)CC2)cc1,3
11,Cc1cccc2nc(-c3ccc(-c4ccc(NC(=O)Nc5cccc(C#N)c5)cc4)s3)[nH]c12,33
12,Cc1ccccc1C1CCN(C2CCC(NC(=O)c3cc4cc(Cl)ccc4o3)CC2)CC1 (centres undefined),22
13,O=C(c1cccc(-c2cccc(-c3nc4cc(C(F)(F)F)ccc4[nH]3)c2)c1)N1CCCCC1CN1CCC(O)C1 (centres undefined),51
14,NC1CCN(c2nc(NCCc3ccc(O)cc3)nc(NCc3ccccc3-c3ccc(C(F)(F)F)cc3)n2)CC1.O=C(O)C(F)(F)F,18
15,O=C(/C=C/c1ccc(Cl)c(Cl)c1)NCCCCCCN1CCCN(C(=O)Nc2cc(Cl)cc(Cl)c2)CC1,26
16,Cc1cc(N[C@@H](Cc2ccccc2)C(=O)NCc2cccc(F)c2)nc(NCCCOC(C)C)n1.O=C(O)C(F)(F)F,10
17,CC(NC(C)c1cccc(Cl)c1)C(=O)Nc1cc(C(F)(F)F)ccc1N1CCOCC1 (centres undefined),30
18,Cc1cc(C(=O)CN2C(=O)NC3(CCOc4ccccc43)C2=O)c(C)n1Cc1ccc(F)cc1 (centres undefined),1
19,COc1ccc(C(C(=O)NC2CCN(C[C@H](O)c3ccnc4ccc(OC)cc34)CC2)N2CCN(c3ccc(Cl)c(Cl)c3)CC2)cc1 (some centres undefined),12
20,CN(C)CCOc1cc(NC(=O)Nc2ccc3c(c2)CCCC3=O)ccc1I,29

row,Compound,Inhibition [%]
1,O=C(Nc1ccccc1)N(Cc1ccc(-c2ccc(CNC3CCCC3)cc2)cc1)C1CCN(Cc2ccccc2)CC1.O=C(O)C(F)(F)F,34
2,Cl.N=C(N)c1ccc(NN=Cc2ccc(Oc3ccc(C(=N)N)cc3)cc2)cc1,18
3,O=C(C=Cc1ccc(Cl)c(Cl)c1)NCCCCCN1CCC(CCCNS(=O)(=O)c2ccc(Br)cc2)CC1,74
4,CCCc1ccc(NC(=O)c2ccc(CN3CCCN(Cc4ccc(OC)cc4)CC3)cc2)cc1.O=C(O)C(F)(F)F,47
5,CC(C)(C)c1ccc(NC(=O)c2cccc(CN3CCCN(Cc4ccsc4)CC3)c2)cc1.O=C(O)C(F)(F)F,33
6,CCn1c(=O)c(C(=O)Nc2cc(Cl)c(OC)cc2OC)nc2ccccc21,19
7,CC(=O)Nc1ccc(OCCCN(Cc2ccccc2OC(F)(F)F)c2ccc(C(F)(F)F)c(C#N)c2)c(Cl)c1,5
8,Cl.NC1=NC(c2ccccc2)N(OCc2ccccc2)C(N)=N1 (centres undefined),5
9,O=C(Nc1cccc(C(F)(F)F)c1)c1cccc(S(=O)(=O)NCC2CCN(CC3CCCCC3)CC2)c1.O=C(O)C(F)(F)F,27
10,Cc1cc(N(C)CCN(C)C)nc(Nc2ccc(Br)cc2)n1,7
11,O=C(NC1CCC(N2CCCC(OCc3ccccc3)C2)CC1)c1cc2ccccc2[nH]1 (centres undefined),38
12,CCOc1cc(C)ccc1C1CCN(CCCCNC(=O)c2ccc(NC(=O)c3cc(Cl)cc(Cl)c3)cc2)CC1,4
13,Cc1cc(N2CCC(NS(=O)(=O)c3cccc4cccnc34)CC2)nc(Nc2cccc(C#N)c2)n1.O=C(O)C(F)(F)F,12
14,Cl.N#Cc1ccc2c(c1)CN(CCC1CCC(NC(=O)c3cc4cnccc4[nH]3)CC1)CC2 (centres undefined),13
15,O=C(NCc1ccccc1)NC1CCN(c2ccnc3cc(Cl)ccc23)C1.O=C(O)C(F)(F)F (centres undefined),13
16,CC(C)(C)c1ccc(CN2CCC(NC(=O)c3ccc(-c4ccccc4F)s3)CC2)cc1.O=C(O)C(F)(F)F,36
17,Cc1[nH]c(C)c(-c2ccc(-c3ccccc3F)nc2)c(=O)c1Br,2
18,COc1ccc(C(=O)C2CC2CN(C)CCC(O)c2ccc(Cl)c(Cl)c2)cc1 (centres undefined),24
19,COc1ccc(CNCc2ccsc2)cc1-c1ccc(S(=O)(=O)NCCN2CCCC2)s1.O=C(O)C(F)(F)F,39
